We go through three compounds from PubChem BioAssay (NCATS).

Records with an inconclusive call do not appear. The source made the active and inactive calls. Unless noted, calls follow the shape of the dose curve; as a rule, active = well fitted curve in the direction sought with a large enough effect; inconclusive = small, poorly fitted or top-dose-only effect, or another doubt; inactive = no such curve, though single readings can be large; an effect the other way counts as inactive or inconclusive. Where only a bound is given, the exact number is not on record here.

The target in test [1] is Lysosomal acid glucosylceramidase (Homo sapiens) (UniProt P04062). Put plainly: Glucocerebrosidase-p2 (AID 348; in the data active = potency below about 10 µM; also: potency is read from the fitted curve at half-maximal effect). To be noted: purified GBA, blue fluorogenic substrate, 40 min. Summed up:
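Normal human glucocerebrosidase (0.2 nM) with blue fluorogenic substrate (80 uM final) in citrate/phosphate pH 5.9 with 10mM sodium taurocholate, 0.01% tween-20; 40 min RT, NaOH/glycine stop; fluorescence Ex 365/Em 440; AC50 from a titration from 0.6 nM upwards.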

Test [2] has as its target Cytochrome P450 1A2 (Homo sapiens) (UniProt P05177). The experiment in a line: p450-cyp1a2 (AID 410; calls by dose curve; also: potency is read from the fitted curve at half-maximal effect;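 as to activity change, negative = inhibition: -100% = full effect of reference inhibitor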). Summed up: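 Luminescent demethylation readout: Luciferin-ME (100uM, equal to Km) turned over by 20nM CYP1A2 for 60 min at room temperature after NADPH regeneration addition, following 10 min compound preincubation. Normalization used 57 uM furafylline as full inhibition.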

A short description of test [3]: NFAT Signaling Pathway (AID 444; active = well fitted curve in either direction with a large enough effect, not every such curve was filed as active;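 also: carbachol stimulus at about its EC50 of 1 µM final; % is scaled to controls: 0 for no effect and ±100 for the full control effect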). To be noted: Jurkat NFAT-bla M1, carbachol, beta-lactamase ratio, 5 h; at 7.69 µM (top of the series) unless noted. Summed up: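 Jurkat cells carrying an NFAT-driven β-lactamase reporter and co-transfected muscarinic M1 receptor were treated with compound plus carbachol (1 uM final, an EC50 level) for 5 h at 37 °C. CCF4 loading followed for 1 h at RT; 460/530 nm ratio gave %activity.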

The nature of test [4]: Stat Signaling Pathway (AID 446; active = well fitted curve in either direction with a large enough effect, not every such curve was filed as active;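 also: ME-180 cervical cancer cells given 40 pM IL-6 alongside compound; SIE-controlled beta-lactamase reporter measured as 460/530 nm FRET emission ratio; % is scaled to controls: 0 for no effect and ±100 for the full control effect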). To be noted: ME-180 SIE beta-lactamase reporter, IL-6 stimulated, 5 h; at 7.69 µM (top of the series) unless noted. Summed up: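 Normalization used AC90 stimulation (300 pM IL-6) and AC90 inhibition (125 nM pan-JAK inhibitor at 40 pM IL-6). The underlying signal is SIE-driven beta-lactamase in ME-180 cells after 5 h IL-6 exposure with compound.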

Test [5] addresses Glucocorticoid receptor (Homo sapiens) (UniProt P04150). The experiment in a line: GR-GFP Redistribution (AID 450;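 active = compounds whose dose series gives a full or clear partial fitted curve of increased nuclear translocation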; also: potency is read from the fitted curve at half-maximal effect). The conditions noted are these: U2OS GR-GFP nuclear translocation, laser cytometry, 2 h.
Test [6] has the same target. The experiment in a line: GR-EFC Redistribution (AID 451; calls by dose curve; also: potency is read from the fitted curve at half-maximal effect). The conditions noted are these: CHO-K1 GR-EFC translocation, beta-gal luminescence, 2 h. Summed up:
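CHO-K1 cells stably expressing nuclear-localized β-gal enzyme acceptor and GR fused C-terminally to the enzyme donor fragment; ligand-driven nuclear translocation restores β-gal by complementation. Compounds titrated up to 46 uM final, 2 h at 37 °C; luminescence read.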

The target of test [7] is Mitogen-activated protein kinase 10 (Mus musculus) (UniProt Q61831). Put plainly: JNK3 AlphaScreen Assay (AID 530; active = well fitted curve in either direction with a large enough effect, not every such curve was filed as active;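 also: kinase came from lysate of stimulated human HepG2 cells; signal reports phosphorylation of biotinylated GST-cJun 1-79 at Ser73 with 10 µM ATP; % is scaled to controls: 0 for no effect and ±100 for the full control effect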). Put shortly:
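Phosphorylation of biotinylated GST-cJun(1-79) at Ser73 is measured by AlphaScreen proximity luminescence. Enzyme is JNK3 in HepG2 lysates activated with interleukin-1beta and tumor necrosis factor alpha; ATP is 10 uM final.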
On the technique in general: Alpha assays give light when donor and acceptor beads are brought close together.

Test [8] has as its target Cytochrome P450 3A4 (Homo sapiens) (UniProt P08684). The experiment in a line: qHTS Assay for Activators of Cytochrome P450 3A4 (AID 885). Also: nearly all actives have a fitted effect of over 65% in size. Summed up:
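Human CYP3A4 dealkylates Luciferin-PPXE to luciferin, which luciferase detection converts to light. Substrate was at its KM (25uM), buffer 200mM KPO4, reaction 60 min at RT.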

In test [9] the target is Dual specificity protein kinase CLK4 (Homo sapiens) (UniProt Q9HAZ1). Put plainly: qHTS Assay for Inhibitors of CDC-like Kinase 4 (Kinase-Glo Assay) (AID 1770). Also: % is scaled to controls: 0 for no effect and ±100 for the full control effect; nearly all actives have a fitted effect of over 65% in size. Summed up:
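Luminescent ATP-depletion read-out (Kinase-Glo) after 4.5 h room-temperature reaction of Clk4 (25 nM final) with RS peptide (100 uM) and ATP (1 uM), pH 7.5 Tris buffer with MgCl2 and DTT.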
A general note: In qHTS, concentration-response curves come from the screen itself.

Test [10] has the same target. The experiment in a line: qHTS Assay for Inhibitors of CDC-like Kinase 4 (ADP-Glo Assay) (AID 1771). Also: % is scaled to controls: 0 for no effect and ±100 for the full control effect; nearly all actives have a fitted effect of over 70% in size. Put shortly:
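ADP production was read by ADP-Glo luminescence after residual ATP depletion, following 1 h room-temperature reaction of 25 nM Clk4, 1 uM ATP and 100 uM RS peptide with MgCl2, EGTA, DTT and Triton X-100.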

Test [11] shares this target. Put plainly: qHTS Assay for Inhibitors of CDC-like Kinase 4 (ADP-FP Assay) (AID 1795).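 Also: recombinant human CLK4 phosphorylating RS repeat peptide at 1 µM ATP; % is scaled to controls: 0 for no effect and ±100 for the full control effect; nearly all actives have a fitted effect of over 60% in size.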 Put shortly:
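Kinase activity was measured as ADP production using Transcreener orange tracer (4 nM) and ADP antibody (1 ug/mL) fluorescence polarization, with ADP calculated from a calibration curve. The 1 h reaction contained 6.25 nM Clk4, 1 uM ATP and 100 uM RS peptide at pH 7.5 with Mg2+.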

The target in test [12] is Ubiquitin carboxyl-terminal hydrolase 1 (Homo sapiens) (UniProt O94782). The experiment in a line: Inhibitors of USP1/UAF1: Pilot qHTS (AID 504865).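 Also: rhodamine fluorescence freed from ubiquitin-rhodamine substrate followed over time; top concentration of the series differs between compounds; % is scaled to controls: 0 for no effect and ±100 for the full control effect; nearly all actives have a fitted effect of over 35% in size.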 Put shortly:
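Deubiquitinase activity followed as kinetic rhodamine fluorescence release from 150 nM Ub-Rho. 1 nM USP1/UAF1 with compound, after 15 min room-temperature preincubation, in HEPES pH 7.8 buffer containing TCEP, EDTA, BSA and Tween-20.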

Test [13] can be described thus: Primary qHTS for small molecule stabilizers of the endoplasmic reticulum resident proteome: Secreted ER Calcium Modulated Protein (SERCaMP) assay (AID 1508630). Also: % is scaled to controls: 0 for no effect and ±100 for the full control effect. Put shortly: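 The SH-SY5Y reporter protocol was run at 3 concentrations up to 38.3 uM (primary) or 11 concentrations (follow-up): 16 h compound, 100 nM thapsigargin for 4 h, then extracellular luciferase luminescence.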

Test [14] addresses 3',5'-cyclic-AMP phosphodiesterase 4B (Homo sapiens) (UniProt Q07343). The experiment in a line: qHTS Assay for Inhibitors of PDE-IV (AID 607; active = well fitted activation curve with a large enough effect in the main read-out, with a control signal flat, not every such curve was filed as active; also: % of control where 0% means no effect). Summed up:
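HEK293 ACTOne cells with CNG channel (1000/well), endogenous PDE4; membrane potential dye, compounds up to 22.9 uM final. Fluorescence Ex 535/Em 590; RO 20-1724 (100 uM final) as reference.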

The target in test [15] is Cytochrome P450 2C9 (Homo sapiens) (UniProt P11712). The experiment in a line: qHTS Assay for Inhibitors and Substrates of Cytochrome P450 2C9 (AID 883). Also: % is scaled to controls: 0 for no effect and ±100 for the full control effect; nearly all actives have a fitted effect of over 60% in size. Put shortly: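 CYP2C9 deoxyluciferin hydroxylation, 37C, 60 min with NADPH regeneration; 10nM enzyme, 100uM Luciferin-H (KM). Glo detection reagent stopped reaction; luminescence normalized to sulphaphenazole (57uM) full inhibition.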

Test [16] addresses Cytochrome P450 3A4 (Homo sapiens) (UniProt P08684). The experiment in a line: qHTS Assay for Inhibitors and Substrates of Cytochrome P450 3A4 (AID 884). Also: % is scaled to controls: 0 for no effect and ±100 for the full control effect; nearly all actives have a fitted effect of over 50% in size. Put shortly:
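Luminescent readout of luciferin produced by CYP3A4 (20 nM) dealkylation of Luciferin-PPXE, 25 uM (its KM). NADPH-driven reaction ran 60 min at RT after 10 min compound preincubation; data scaled to 57 uM ketoconazole as 100% inhibition.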

The target of test [17] is Cytochrome P450 2C19 (Homo sapiens) (UniProt P33261). The experiment in a line: qHTS Assay for Inhibitors and Substrates of Cytochrome P450 2C19 (AID 899). Also: nearly all actives have a fitted effect of over 60% in size. Also: potency is read from the fitted curve at half-maximal effect. Summed up: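 In 50mM KPO4, the reaction held 5nM enzyme and KM-level (10uM) Luciferin-H EGE; it ran 60 min at 37C after NADPH regeneration and a 10 min compound preincubation. Luminescence values were scaled to 57uM ketoconazole as complete inhibition.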
Sequence of Cytochrome P450 2C19 (Homo sapiens) (P33261 whole entry, looked up): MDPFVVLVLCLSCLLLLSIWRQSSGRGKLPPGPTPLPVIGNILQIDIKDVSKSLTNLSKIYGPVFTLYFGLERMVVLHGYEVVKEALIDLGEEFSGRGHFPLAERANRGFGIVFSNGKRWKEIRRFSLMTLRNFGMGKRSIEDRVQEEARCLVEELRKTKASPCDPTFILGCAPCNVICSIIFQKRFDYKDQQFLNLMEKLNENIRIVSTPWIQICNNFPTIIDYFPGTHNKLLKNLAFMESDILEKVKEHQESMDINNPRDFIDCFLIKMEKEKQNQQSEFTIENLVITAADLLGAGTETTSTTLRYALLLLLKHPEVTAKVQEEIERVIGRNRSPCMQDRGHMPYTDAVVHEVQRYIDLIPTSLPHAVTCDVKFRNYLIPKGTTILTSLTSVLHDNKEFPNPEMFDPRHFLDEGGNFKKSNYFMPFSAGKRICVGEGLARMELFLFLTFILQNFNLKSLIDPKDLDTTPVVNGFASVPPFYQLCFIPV

Test [18] is described as follows: qHTS Assay for Identification of Small Molecule Agonists for Hypoxia Response Element Signaling Pathway (AID 914; active = well fitted activation curve with a large enough effect in the signal ratio, with a control signal flat, not every such curve was filed as active; the % refers to the signal ratio; also: % of control where 0% means no effect). To be noted: ME-180 HRE-bla reporter, beta-lactamase ratio, CoCl2, 17 h; activation: stronger effect = higher value. Summed up: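 Read-out: CCF4 FRET ratio of 460nm to 530nm emission (excitation 405nm) after 2.5 hours at room temperature, taken from HRE-bla ME-180 cells that had been exposed to compound and EC50 CoCl2 for 17 hours.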

The nature of test [19]: AP1 Signaling Pathway (AID 357; active = well fitted curve in either direction with a large enough effect, not every such curve was filed as active). To be noted: ME-180 (cervical carcinoma) AP-1-bla reporter, EGF-induced, beta-lactamase ratio, 5 h; at 7.69 µM (top of the series) unless noted. Put shortly: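 Beta-lactamase reporter under AP-1 response element, ME-180 background. Stimulus: EC50 EGF. Compound exposure 5 h, 37 °C. Detection: CCF4, 2.5 h RT, 460/530 nm. Values: AC50 from titration.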
Test [20] can be described thus: qHTS Assay for Lipid Storage Modulators (AID 1519; calls by dose curve). To be noted: Drosophila S3 cells, BODIPY lipid droplet/cell ratio, laser cytometry, cells loaded with oleic acid. Summed up:
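Cells seeded at 5,000 per well were treated with compounds over a concentration series and loaded with oleic acid (400 uM, as added). Lipid droplet fluorescence (488 nm excitation, 500-530 nm channel) was read by laser-scanning cytometry and normalized to 20 uM Triacsin C.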

Test [21] concerns the target Rap guanine nucleotide exchange factor 3 (Homo sapiens) (UniProt O95398). Put plainly: Confirmatory qHTS for agonist of cAMP-regulated guanine nucleotide exchange factor 3 (EPAC1) (AID 1645881).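 Also: EPAC1 catalysed release of BODIPY-GDP from Rap1B seen as fluorescence loss; 100% = effect of cAMP agonist control; nearly all actives have a fitted effect of over 75% in size.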
For test [22], the target named is Rap guanine nucleotide exchange factor 4 (Homo sapiens) (UniProt Q8WZA2). The experiment in a line: Confirmatory qHTS for agonist of cAMP-regulated guanine nucleotide exchange factor 4 (EPAC2) (AID 1645884).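 Also: nucleotide exchange releases bodipy-GDP from Rap1 and this lowers its fluorescence; % is scaled to controls: 0 for no effect and ±100 for the full control effect; nearly all actives have a fitted effect of over 65% in size.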

Sequence of Dual specificity protein kinase CLK4 (Homo sapiens) (Q9HAZ1 whole entry, looked up): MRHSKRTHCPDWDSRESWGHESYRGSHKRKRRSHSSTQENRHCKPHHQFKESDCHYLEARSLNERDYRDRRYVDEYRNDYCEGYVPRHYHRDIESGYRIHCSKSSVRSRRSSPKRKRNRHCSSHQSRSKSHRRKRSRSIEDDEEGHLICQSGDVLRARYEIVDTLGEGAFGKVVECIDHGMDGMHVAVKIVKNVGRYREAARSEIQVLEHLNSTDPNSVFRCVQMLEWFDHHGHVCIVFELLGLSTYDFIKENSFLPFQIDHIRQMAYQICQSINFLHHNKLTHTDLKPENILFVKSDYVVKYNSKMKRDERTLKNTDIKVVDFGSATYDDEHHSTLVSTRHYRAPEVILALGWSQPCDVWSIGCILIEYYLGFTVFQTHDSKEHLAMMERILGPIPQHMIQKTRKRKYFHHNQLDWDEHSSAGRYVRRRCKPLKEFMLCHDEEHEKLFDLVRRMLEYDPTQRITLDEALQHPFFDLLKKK
Sequence of Cytochrome P450 3A4 (Homo sapiens) (P08684 whole entry, looked up): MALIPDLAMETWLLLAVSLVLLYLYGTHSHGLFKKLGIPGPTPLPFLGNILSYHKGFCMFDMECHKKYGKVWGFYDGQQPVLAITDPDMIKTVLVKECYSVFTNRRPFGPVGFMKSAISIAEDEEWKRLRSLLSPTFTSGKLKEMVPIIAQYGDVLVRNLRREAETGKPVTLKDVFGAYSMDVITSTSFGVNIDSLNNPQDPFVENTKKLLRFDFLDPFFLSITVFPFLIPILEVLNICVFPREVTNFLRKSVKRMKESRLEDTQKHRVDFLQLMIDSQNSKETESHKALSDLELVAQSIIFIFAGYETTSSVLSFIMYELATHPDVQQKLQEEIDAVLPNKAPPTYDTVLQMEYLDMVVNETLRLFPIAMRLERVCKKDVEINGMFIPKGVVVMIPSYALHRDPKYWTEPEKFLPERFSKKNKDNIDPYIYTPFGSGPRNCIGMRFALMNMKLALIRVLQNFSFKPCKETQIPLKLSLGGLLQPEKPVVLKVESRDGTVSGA
Sequence of Cytochrome P450 1A2 (Homo sapiens) (P05177 whole entry, looked up): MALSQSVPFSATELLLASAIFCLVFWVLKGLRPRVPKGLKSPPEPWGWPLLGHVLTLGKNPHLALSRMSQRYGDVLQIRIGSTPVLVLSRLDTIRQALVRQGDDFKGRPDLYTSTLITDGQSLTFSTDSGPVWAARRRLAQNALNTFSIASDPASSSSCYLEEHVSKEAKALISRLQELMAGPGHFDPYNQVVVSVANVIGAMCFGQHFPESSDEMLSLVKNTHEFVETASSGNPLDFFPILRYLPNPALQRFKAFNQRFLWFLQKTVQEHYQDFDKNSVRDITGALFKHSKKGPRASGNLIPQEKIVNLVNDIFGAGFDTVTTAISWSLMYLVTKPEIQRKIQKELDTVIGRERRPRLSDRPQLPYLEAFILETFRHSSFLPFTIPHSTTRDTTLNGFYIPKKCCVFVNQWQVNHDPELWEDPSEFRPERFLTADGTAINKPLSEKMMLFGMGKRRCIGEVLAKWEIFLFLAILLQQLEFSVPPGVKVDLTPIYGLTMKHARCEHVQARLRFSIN
Sequence of Lysosomal acid glucosylceramidase (Homo sapiens) (P04062 whole entry, looked up): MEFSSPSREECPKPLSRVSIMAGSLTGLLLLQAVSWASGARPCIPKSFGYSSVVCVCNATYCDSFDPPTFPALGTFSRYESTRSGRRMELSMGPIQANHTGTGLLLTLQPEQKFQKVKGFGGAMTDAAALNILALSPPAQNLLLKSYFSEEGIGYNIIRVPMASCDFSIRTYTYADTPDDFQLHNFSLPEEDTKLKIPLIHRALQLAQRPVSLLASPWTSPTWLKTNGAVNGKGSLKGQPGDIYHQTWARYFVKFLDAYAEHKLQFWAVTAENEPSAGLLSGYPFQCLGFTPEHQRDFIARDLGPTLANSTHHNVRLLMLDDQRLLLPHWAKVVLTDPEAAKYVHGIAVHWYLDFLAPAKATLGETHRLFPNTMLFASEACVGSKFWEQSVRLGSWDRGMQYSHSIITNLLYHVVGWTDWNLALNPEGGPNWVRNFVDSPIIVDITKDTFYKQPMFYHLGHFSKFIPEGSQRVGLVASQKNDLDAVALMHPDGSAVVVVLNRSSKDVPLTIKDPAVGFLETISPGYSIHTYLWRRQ
Sequence of Glucocorticoid receptor (Homo sapiens) (P04150 whole entry, looked up): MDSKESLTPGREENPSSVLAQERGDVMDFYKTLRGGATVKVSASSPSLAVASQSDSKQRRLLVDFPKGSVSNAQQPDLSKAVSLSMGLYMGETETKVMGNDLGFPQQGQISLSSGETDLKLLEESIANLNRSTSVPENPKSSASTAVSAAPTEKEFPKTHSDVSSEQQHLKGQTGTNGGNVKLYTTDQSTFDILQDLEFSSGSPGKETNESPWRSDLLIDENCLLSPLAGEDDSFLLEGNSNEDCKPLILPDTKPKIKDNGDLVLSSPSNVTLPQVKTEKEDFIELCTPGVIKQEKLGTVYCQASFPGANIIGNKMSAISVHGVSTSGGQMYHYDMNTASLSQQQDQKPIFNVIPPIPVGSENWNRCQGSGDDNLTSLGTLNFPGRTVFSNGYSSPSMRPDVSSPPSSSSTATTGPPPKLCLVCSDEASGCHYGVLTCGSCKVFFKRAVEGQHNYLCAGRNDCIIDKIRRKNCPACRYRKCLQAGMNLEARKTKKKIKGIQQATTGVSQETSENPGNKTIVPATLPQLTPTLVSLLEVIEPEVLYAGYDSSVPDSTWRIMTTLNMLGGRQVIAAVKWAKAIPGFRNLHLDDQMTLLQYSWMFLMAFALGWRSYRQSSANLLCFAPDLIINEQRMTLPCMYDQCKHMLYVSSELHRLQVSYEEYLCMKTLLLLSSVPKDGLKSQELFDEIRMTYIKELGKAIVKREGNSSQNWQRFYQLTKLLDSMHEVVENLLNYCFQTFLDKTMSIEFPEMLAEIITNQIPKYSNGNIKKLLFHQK
Sequence of Ubiquitin carboxyl-terminal hydrolase 1 (Homo sapiens) (O94782 whole entry, looked up): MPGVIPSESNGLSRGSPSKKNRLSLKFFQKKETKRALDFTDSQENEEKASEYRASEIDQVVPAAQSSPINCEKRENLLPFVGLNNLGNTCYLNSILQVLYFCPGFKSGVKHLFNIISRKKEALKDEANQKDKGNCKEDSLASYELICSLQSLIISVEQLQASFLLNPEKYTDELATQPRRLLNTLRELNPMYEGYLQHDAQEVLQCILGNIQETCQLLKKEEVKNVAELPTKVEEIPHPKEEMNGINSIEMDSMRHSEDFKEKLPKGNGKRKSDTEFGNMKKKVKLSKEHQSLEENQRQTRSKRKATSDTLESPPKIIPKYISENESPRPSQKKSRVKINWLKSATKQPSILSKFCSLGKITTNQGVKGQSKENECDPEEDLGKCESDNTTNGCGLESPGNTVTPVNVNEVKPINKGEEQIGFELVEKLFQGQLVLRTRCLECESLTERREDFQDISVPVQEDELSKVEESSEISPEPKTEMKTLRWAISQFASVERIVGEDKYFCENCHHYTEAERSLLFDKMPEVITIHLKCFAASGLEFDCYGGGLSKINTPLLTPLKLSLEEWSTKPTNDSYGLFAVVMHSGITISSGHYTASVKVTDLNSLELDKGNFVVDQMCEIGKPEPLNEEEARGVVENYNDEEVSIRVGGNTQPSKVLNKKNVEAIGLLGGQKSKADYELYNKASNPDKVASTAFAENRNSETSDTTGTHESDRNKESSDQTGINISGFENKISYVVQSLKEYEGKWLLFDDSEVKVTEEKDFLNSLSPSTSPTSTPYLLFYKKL
Sequence of 3',5'-cyclic-AMP phosphodiesterase 4B (Homo sapiens) (Q07343 whole entry, looked up): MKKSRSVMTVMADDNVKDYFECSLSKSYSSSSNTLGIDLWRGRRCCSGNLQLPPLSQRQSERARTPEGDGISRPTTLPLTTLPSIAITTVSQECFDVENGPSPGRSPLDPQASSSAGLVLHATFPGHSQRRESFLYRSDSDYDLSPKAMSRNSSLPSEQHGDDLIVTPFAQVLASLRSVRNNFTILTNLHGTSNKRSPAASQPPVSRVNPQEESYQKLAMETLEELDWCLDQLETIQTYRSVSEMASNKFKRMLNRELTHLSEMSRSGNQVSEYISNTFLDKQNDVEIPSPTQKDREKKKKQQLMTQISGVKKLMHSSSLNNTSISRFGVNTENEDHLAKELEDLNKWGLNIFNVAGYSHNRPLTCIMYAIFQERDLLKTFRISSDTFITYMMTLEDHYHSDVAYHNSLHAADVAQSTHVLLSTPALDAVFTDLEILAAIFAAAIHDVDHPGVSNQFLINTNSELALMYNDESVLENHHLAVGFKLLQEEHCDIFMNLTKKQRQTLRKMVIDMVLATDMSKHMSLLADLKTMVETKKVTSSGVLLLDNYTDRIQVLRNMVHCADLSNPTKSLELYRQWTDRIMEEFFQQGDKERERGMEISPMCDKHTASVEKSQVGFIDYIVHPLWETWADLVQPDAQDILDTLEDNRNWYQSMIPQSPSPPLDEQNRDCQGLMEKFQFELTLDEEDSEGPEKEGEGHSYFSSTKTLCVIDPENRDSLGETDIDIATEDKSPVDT

Turning to `COc1cccc(Nc2ncc3nc(C)c(=O)n(Cc4cccs4)c3n2)c1`, the Potency in [1] is > 11.4 µM (inactive); in test [2], 2.51 µM (active); in test [5], > 9.22 µM (inactive); in test [6], > 46 µM (inactive). Besides, the activity change, negative = inhibition in [3] was -29.6% (inactive). In addition, the activity, negative = inhibition in [4] is -12.1% (inactive). The call in test [7] was inactive. Also, the Potency entry in test [8], in test [9], in test [10], in test [11], in [12] and in test [13] was “inactive” each time.
Turning to `c1ccc(Nc2cc(-c3ccoc3)ncn2)cc1`, the Potency in test [1] was > 11.4 µM (inactive); in test [2], 15.8 µM (active); in test [6] it was > 46 µM (inactive); in test [17], 7.94 µM (active). Moreover, the activity change, negative = inhibition in test [3] was -0.633% (inactive); in test [15], -13.3% [at 2.29 µM] (inactive). In test [4], the activity, negative = inhibition was -2.05% (inactive). In addition, in test [7], the outcome was inactive. For the same compound, the Potency entry in [14], in test [16], in test [9], in [10], in test [11] and in test [12] was “inactive” in each case. Moreover, the Potency entry in test [13] is “inactive”. The activation in [18] is -8.49% (inactive).
As to `O=C(c1cc(C(F)(F)F)cc(C(F)(F)F)c1)N1CCC2(CCCN(Cc3nccs3)C2)CC1`, the Potency in test [1] is > 11.4 µM (inactive); in test [6], > 46 µM (inactive). Besides, the activity change, negative = inhibition in [19] was -11.4% (inactive); in [20] (at 57.5 µM (top of the series)), -19.9% (inactive). Also, the Potency result in test [2], in test [14], in test [8] and in [17] was “inactive” in each case. Also, in test [4], the activity, negative = inhibition is -17.2% (inactive). The outcome in test [7], in test [21] and in [22] was inactive. Also, the max response in [20] (measured here: cell count channel max response) is 17.8%; in [20] (measured here: lipid channel max response) it was -1.38%.
